Results filed as inconclusive are left out. Unmarked numbers belong to inactive results. Calls follow the shape of the full dose curve.
target: Vitamin D3 receptor (Homo sapiens) (UniProt P11473); test: qHTS assay to identify small molecule agonists of the vitamin D receptor (VDR) signaling pathway (AID 743222); conditions: HEK293T VDR-UAS-bla, beta-lactamase FRET ratio, 16 h; series mostly up to 63.5 µM; activation: at the top concentration
Excerpt: National Center for Advancing Translational Sciences [NCATS]
NIH Chemical Genomics Center [NCGC]
U.S. Environmental Protection Agency [EPA]
National Institutes of Environmental Health Sciences [NIEHS]
National Toxicology Program [NTP]
U.S. Food and Drug Administration [FDA]
The vitamin D receptor (VDR), a member of nuclear hormone receptor superfamily, plays a critical role in calcium homeostasis and bone metabolism. It is also involved in cell differentiation and growth, and thrombogenicity.
Tox21 Assay Protocol Summary:
VDR-bla cells were dispensed at 2,000 cells/6 uL/well into black wall/clear-bottom 1536-well plates using a Multidrop Combi (Thermo Fisher Scientific, Waltham, MA) dispenser. After the assay plates were incubated at a 37C and 5% CO2 for 4 h, 23 nL of compounds dissolved in DMSO, positive controls or DMSO only was transferred to the assay plate by a Pintool station (Kalypsys, San Diego, CA). The plates were incubated at 37C and 5% CO2 for 16 h. After 1 uL of LiveBLAzerTM B/G FRET substrate was added using a Bioraptr Flying Reagent Dispenser (FRD) workstation (Beckman Coulter, Indianapolis, IN, USA), the plates were incubated at room temperature for 2 h, and fluorescence intensity was measured by an Envision plate reader (PerkinElmer, Shelton, CT).
% is scaled to controls: 0 for no effect and ±100 for the full control effect.

Chain of Vitamin D3 receptor (Homo sapiens) (P11473 whole entry, looked up): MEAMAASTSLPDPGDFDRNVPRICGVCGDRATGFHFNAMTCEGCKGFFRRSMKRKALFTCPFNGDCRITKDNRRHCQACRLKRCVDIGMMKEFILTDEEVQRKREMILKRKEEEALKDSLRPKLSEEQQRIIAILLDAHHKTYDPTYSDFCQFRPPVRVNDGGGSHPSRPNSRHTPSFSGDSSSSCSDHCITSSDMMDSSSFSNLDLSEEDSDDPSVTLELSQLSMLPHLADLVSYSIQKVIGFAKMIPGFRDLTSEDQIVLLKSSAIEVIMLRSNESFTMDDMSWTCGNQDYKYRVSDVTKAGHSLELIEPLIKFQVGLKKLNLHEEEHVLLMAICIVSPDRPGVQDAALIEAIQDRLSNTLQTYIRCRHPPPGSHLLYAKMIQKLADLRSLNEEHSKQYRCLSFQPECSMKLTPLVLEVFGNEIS

| Structure (SMILES) | activation |
| --- | --- |
| O=C(O)c1cccnc1Nc1cccc(C(F)(F)F)c1 | -9.57% |
| O=Cc1ccc(Cl)c([N+](=O)[O-])c1 | 1.65% |
| Oc1ccc(Oc2ccccc2)cc1 | 4.91% |
| Nc1ncnc2c1ncn2[C@@H]1O[C@H](CO)[C@@H](O)[C@H]1O | 4.15% |
| C(/C=C/C=C/Nc1ccccc1)=Nc1ccccc1 | -1.8% |
| CO[C@@H]1COCC[C@@H]1N[C@@H]1CC[C@@](C(=O)N2CCc3ncc(C(F)(F)F)cc3C2)(C(C)C)C1 | -8.06% |
| O=C1CCCN1CCO | -0.619% |
| CCCCCCCCCCCCSC#N | -13.8% |
| C/C(=C\C(C)CC(C)CC(C)C)C1CC(=O)OC1=O (stereo not given) | 13.4% |
| Cc1ccc(S(=O)(=O)NC(=O)NC2CCCC2)cc1 | 0.744% |
| CC(=O)c1cccnc1 | -1.74% |
| C/C(=C(\CCO)SS/C(CCO)=C(\C)N(C=O)Cc1cnc(C)nc1N)N(C=O)Cc1cnc(C)nc1N | 4.82% |
| CCCCOC(=O)CC#N | -12.3% [at 81.1 µM] |
| CCCCCCOC(=O)c1ccccc1 | -13.6% |
| CCOc1ccccc1O | 5.57% |
| C=CC(O)CCCCC (stereo not given) | 3.72% |
| O=C(Cl)c1ccc(F)c(Cl)c1 | 4.49% |
| CCOc1ccc2c(c1)C(C)CC(C)(C)N2 (stereo not given) | -4.87% |
| CCCCCC1CCC(=O)O1 (stereo not given) | 4.9% |
| COC(=O)/C=C/C(C)=C\C=C\C(C)=C\C=C\C=C(C)\C=C\C=C(C)\C=C\C(=O)O | -11.1% |

| Structure (SMILES) | activation |
| --- | --- |
| O=C(O)c1c2ccccc2cc2ccccc12 | -7.84% |
| Nc1ccc(-c2ccc(F)cc2)cc1 | -5.69% |
| CCOc1cc(OCC)c(C(C)=O)cc1OCC | -12.1% |
| Cc1ccccc1CCO | -1.18% |
| CCC(=O)O[C@@H]1C[C@H]2CC[C@]1(C)C2(C)C | -0.289% |
| CC(C(=O)O)c1ccc(/C=C2\CCCCC2=O)cc1 (stereo not given) | -15.4% |
| CCCCCCCCCC(C)C=O (stereo not given) | -5.35% |
| SCCOCCOCCS | 1.5% |
| NC(=O)c1ccccc1 | -5.8% [at 81.1 µM] |
| OCCc1ccncc1 | -6.12% |
| c1ccc(CCNc2nc(-c3ccccc3)cs2)cc1 | 5.18% |
| C[Si](C)(C)O[Si](C)(C)O[Si](C)(C)C | 2.09% |
| CCN(CC)CC(=O)OCC(=O)[C@@]1(O)CC[C@H]2[C@@H]3CCC4=CC(=O)CC[C@]4(C)[C@H]3[C@@H](O)C[C@@]21C | -3.65% |
| Cc1ccc2ccccc2c1[N+](=O)[O-] | 0.914% |
| COc1ccnc2c1CCCCC2S(=O)c1nc2ccccc2[nH]1 (stereo not given) | -15.8% |
| CC(=O)CC/C=C(\C)CC/C=C(\C)CC/C=C(\C)CCC=C(C)C | 4.33% |
| CC(=O)S[C@H](C(=O)N[C@H]1Cc2ccccc2[C@H]2CCC[C@@H](C(=O)O)N2C1=O)C(C)C | 1.86% |
| O=C(O)c1cccc(C(=O)O)c1C(=O)O | 0% [at 81.1 µM] |
| C=CC(=O)NC(C)(C)C | 8.76% |
| C[C@H](N)C(=O)N[C@@H](C)C(=O)NC1[C@H]2CN(c3nc4c(cc3F)c(=O)c(C(=O)O)cn4-c3ccc(F)cc3F)C[C@@H]12 (stereo not given in full) | 0.934% |
